Whole data set: some 33,000 sequences, median “E-score (-0.5 to 0.5)” near -0.053, cut for the highest 2% near 0.37. Only a selection was taken, and the highest values are over-represented in it overall.
The sequences below were run against Hap1 (UniProt P0CE41) (assay: PBM E-score (8-mer binding enrichment) (E-score (-0.5 to 0.5)); higher = stronger / more preferred TF binding). Settings: protein concentration: 200 nM; construct: GST-DNA-binding domain.
Chain of UniProt P0CE41 (P0CE41 whole entry, the tested form may be a part): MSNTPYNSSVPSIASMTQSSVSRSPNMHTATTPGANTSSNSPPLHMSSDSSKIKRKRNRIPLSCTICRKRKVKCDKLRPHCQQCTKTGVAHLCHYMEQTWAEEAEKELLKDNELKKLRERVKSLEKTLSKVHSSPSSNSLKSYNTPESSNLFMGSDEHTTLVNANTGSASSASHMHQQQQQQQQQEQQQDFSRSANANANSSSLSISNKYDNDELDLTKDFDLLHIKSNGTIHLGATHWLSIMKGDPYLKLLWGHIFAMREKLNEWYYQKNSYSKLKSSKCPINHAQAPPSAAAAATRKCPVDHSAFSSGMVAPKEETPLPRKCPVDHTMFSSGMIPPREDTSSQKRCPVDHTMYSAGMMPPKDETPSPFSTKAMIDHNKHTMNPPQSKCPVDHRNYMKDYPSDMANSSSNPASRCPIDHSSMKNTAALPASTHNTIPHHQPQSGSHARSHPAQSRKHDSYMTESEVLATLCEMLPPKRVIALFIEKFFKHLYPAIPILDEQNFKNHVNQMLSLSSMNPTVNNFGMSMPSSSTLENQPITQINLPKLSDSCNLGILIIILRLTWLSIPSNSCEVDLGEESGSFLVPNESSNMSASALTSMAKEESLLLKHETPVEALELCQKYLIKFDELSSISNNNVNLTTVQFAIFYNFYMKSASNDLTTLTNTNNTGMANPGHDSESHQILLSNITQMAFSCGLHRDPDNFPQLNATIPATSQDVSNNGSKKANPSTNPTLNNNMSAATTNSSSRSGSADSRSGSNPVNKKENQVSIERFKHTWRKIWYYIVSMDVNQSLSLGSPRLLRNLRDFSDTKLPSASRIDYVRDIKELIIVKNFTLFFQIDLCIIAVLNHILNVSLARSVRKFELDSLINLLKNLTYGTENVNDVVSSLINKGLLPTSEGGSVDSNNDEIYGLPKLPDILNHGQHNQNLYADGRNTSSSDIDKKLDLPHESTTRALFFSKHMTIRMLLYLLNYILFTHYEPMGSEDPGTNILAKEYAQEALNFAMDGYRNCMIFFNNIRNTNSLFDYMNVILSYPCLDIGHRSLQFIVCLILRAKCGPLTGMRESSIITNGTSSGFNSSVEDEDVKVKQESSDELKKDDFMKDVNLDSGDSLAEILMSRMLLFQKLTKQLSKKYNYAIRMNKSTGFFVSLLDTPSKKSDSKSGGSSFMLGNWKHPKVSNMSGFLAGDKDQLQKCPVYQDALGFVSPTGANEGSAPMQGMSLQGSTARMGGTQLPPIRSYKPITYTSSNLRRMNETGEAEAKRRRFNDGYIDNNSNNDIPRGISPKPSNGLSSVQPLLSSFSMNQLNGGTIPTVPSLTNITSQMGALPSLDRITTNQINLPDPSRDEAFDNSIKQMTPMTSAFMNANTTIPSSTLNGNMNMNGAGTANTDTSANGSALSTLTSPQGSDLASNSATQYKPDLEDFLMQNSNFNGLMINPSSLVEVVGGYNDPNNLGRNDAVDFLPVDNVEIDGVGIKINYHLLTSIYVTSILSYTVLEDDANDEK
Procedure: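 Universal 'all 10-mer' protein binding microarrays (Agilent AMADID 015681) probed with GST-tagged S. cerevisiae TFs (full-length or DBD) made by in vitro transcription/translation (PURExpress), about 100-200 nM. Bound TF was detected with fluorescent anti-GST. Each ungapped 8-mer (which stands for itself and its reverse complement) is scored by the PBM enrichment score (E-score), a modified Wilcoxon-Mann-Whitney statistic from -0.5 to +0.5, computed with the Universal PBM Analysis Suite. Scale: above 0.35 generally sequence-specific binding.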
For CACCACGC, the “PBM E-score” value was -0.201.
CTATTTTC was tested, and the “PBM E-score” value was 0.0335.
With TATTCGGA the “PBM E-score” value was 0.37.
AGCTCCAA was tested, and the “PBM E-score” value was -0.276.
In the case of GGCCGTAA, the “PBM E-score” value is reported as 0.377.
For ATACGTTA, the “PBM E-score” value was -0.106.
In the case of AGTTATCG, the “PBM E-score” value is reported as 0.382.
For ATCAGTAG, the “PBM E-score” value was -0.276.
For CATGGTGG, the “PBM E-score” value was -0.137.
GTTCCCGA was tested, and the “PBM E-score” value was 0.257.
In the case of CCGCAACG, the “PBM E-score” value is reported as 0.216.
With ACCGGAAC the “PBM E-score” value was 0.403.
ACCGAGCG was tested, and the “PBM E-score” value was 0.384.
For AATTGCAC, the “PBM E-score” value was -0.191.
In the case of CGCCGGAC, the “PBM E-score” value is reported as 0.409.
GCCGATCC was tested, and the “PBM E-score” value was 0.258.
In the case of CATTACCG, the “PBM E-score” value is reported as 0.198.
CGGGATTA was tested, and the “PBM E-score” value was 0.454.
CCCTCCGA was tested, and the “PBM E-score” value was 0.253.
In the case of AGCCGGAC, the “PBM E-score” value is reported as 0.409.
CAGACCGA was tested, and the “PBM E-score” value was 0.278.
For ATCCGATA, the “PBM E-score” value was 0.453.
GAGGCGGC was tested, and the “PBM E-score” value was 0.0321.
For AAGTGGCG, the “PBM E-score” value was -0.0765.
For AGGGCATA, the “PBM E-score” value was -0.102.
With GCCCAGCA the “PBM E-score” value was -0.0648.
In the case of CTTTCCGA, the “PBM E-score” value is reported as 0.316.
In the case of GTTCCCTA, the “PBM E-score” value is reported as -0.0618.
For ACCTCCGG, the “PBM E-score” value was 0.454.
In the case of CTCTCGCA, the “PBM E-score” value is reported as -0.179.
AGTCCCGG was tested, and the “PBM E-score” value was 0.322.
GCTCAGTA was tested, and the “PBM E-score” value was -0.239.
With AATCACAT the “PBM E-score” value was 0.0324.
In the case of TCCCGAGA, the “PBM E-score” value is reported as 0.261.
For CTATGAGA, the “PBM E-score” value was -0.248.
For GATCAAAC, the “PBM E-score” value was -0.0316.
In the case of ATCACGGC, the “PBM E-score” value is reported as 0.134.
TACCCCTA was tested, and the “PBM E-score” value was -0.146.
For CTTCCCGA, the “PBM E-score” value was 0.143.
With CGAAATAA the “PBM E-score” value was 0.182.
With CCGATAGC the “PBM E-score” value was 0.372.
With ATTTCGGC the “PBM E-score” value was 0.326.
CCGGCCGA was tested, and the “PBM E-score” value was 0.453.
AGCAGGAT was tested, and the “PBM E-score” value was -0.0378.
TCCGAGCA was tested, and the “PBM E-score” value was 0.402.
With AGTACGGG the “PBM E-score” value was -0.028.
In the case of CATCCAGG, the “PBM E-score” value is reported as -0.183.
For GACCCGGA, the “PBM E-score” value was 0.353.
With AATCGGGA the “PBM E-score” value was 0.159.
For GGGTTTAA, the “PBM E-score” value was 0.387.
In the case of ATTCCGGA, the “PBM E-score” value is reported as 0.432.
For CCACCGGG, the “PBM E-score” value was 0.34.
For GCGGATTA, the “PBM E-score” value was 0.189.
In the case of CCGGAAGC, the “PBM E-score” value is reported as 0.336.
With AGATCACG the “PBM E-score” value was -0.113.
In the case of AGGGCTAA, the “PBM E-score” value is reported as -0.2.
For GGCCGGAC, the “PBM E-score” value was 0.398.
In the case of AGACCTGA, the “PBM E-score” value is reported as -0.0959.
In the case of GGGCTATA, the “PBM E-score” value is reported as -0.0464.
In the case of AATACCGG, the “PBM E-score” value is reported as 0.451.
With CCGAAGTC the “PBM E-score” value was 0.318.
For AACGTCCC, the “PBM E-score” value was -0.179.
AGGCCCGA was tested, and the “PBM E-score” value was 0.279.
AGATCGGC was tested, and the “PBM E-score” value was 0.267.
For AATCCGAT, the “PBM E-score” value was 0.401.
AATAGATG was tested, and the “PBM E-score” value was -0.118.
In the case of TCTATGAA, the “PBM E-score” value is reported as -0.115.
GCCGGCAA was tested, and the “PBM E-score” value was 0.373.
In the case of ATCCGATC, the “PBM E-score” value is reported as 0.326.
CGACCGGC was tested, and the “PBM E-score” value was 0.232.
In the case of CGGATTTC, the “PBM E-score” value is reported as 0.426.
ACGGCTGG was tested, and the “PBM E-score” value was 0.00715.
In the case of ACGAAATC, the “PBM E-score” value is reported as 0.0404.
For CTTTCGAC, the “PBM E-score” value was -0.0279.
In the case of ACCCGGTG, the “PBM E-score” value is reported as 0.249.
In the case of AGGCGTAT, the “PBM E-score” value is reported as -0.311.
With CCCTTAAG the “PBM E-score” value was 0.13.
For CCGGCAAG, the “PBM E-score” value was 0.269.
In the case of CGTTTGAA, the “PBM E-score” value is reported as -0.061.
AGGAGGTA was tested, and the “PBM E-score” value was -0.044.
In the case of GGTCTGCA, the “PBM E-score” value is reported as 0.0455.
For TGCAGACA, the “PBM E-score” value was -0.233.
For CGGCTTTC, the “PBM E-score” value was 0.259.
With ATTATCGG the “PBM E-score” value was 0.432.
For ATTGTCCA, the “PBM E-score” value was -0.128.
In the case of CACCGGAC, the “PBM E-score” value is reported as 0.417.
In the case of CATGTCCG, the “PBM E-score” value is reported as 0.372.
For CGTCCGAG, the “PBM E-score” value was 0.401.
For CCGGGGCG, the “PBM E-score” value was 0.322.
In the case of CGACCTTC, the “PBM E-score” value is reported as 0.0839.
For CGTCCAAG, the “PBM E-score” value was -0.111.
For GGTTTTAA, the “PBM E-score” value was 0.334.
TCACCGGA was tested, and the “PBM E-score” value was 0.373.
With GTTCGGAA the “PBM E-score” value was 0.312.
In the case of GACCGATC, the “PBM E-score” value is reported as 0.341.
With ATATCGCC the “PBM E-score” value was 0.414.
For GTAGCCAC, the “PBM E-score” value was -0.194.
CTCCTCCA was tested, and the “PBM E-score” value was -0.216.
GAAGACTA was tested, and the “PBM E-score” value was -0.0051.
For CGCTAGCG, the “PBM E-score” value was 0.0545.
With ACCAGTTA the “PBM E-score” value was -0.225.
In the case of ATCTCCCC, the “PBM E-score” value is reported as 0.0474.
In the case of TGGCTTAA, the “PBM E-score” value is reported as -0.0483.
For ACCGGAGG, the “PBM E-score” value was 0.399.
For CTACTAAC, the “PBM E-score” value was -0.214.
For ATCTCGGG, the “PBM E-score” value was 0.356.
With CAAATTGA the “PBM E-score” value was -0.173.
In the case of AGCCCGGC, the “PBM E-score” value is reported as 0.272.
For GGCCGAGA, the “PBM E-score” value was 0.401.
In the case of GGACCCTA, the “PBM E-score” value is reported as -0.0296.
With AATGGGCC the “PBM E-score” value was 0.0191.
ATCTCCGA was tested, and the “PBM E-score” value was 0.486.
In the case of AAGCTCGG, the “PBM E-score” value is reported as 0.36.
GGGTATGA was tested, and the “PBM E-score” value was 0.0413.
In the case of TATCCCGA, the “PBM E-score” value is reported as 0.221.
ATCGCCGC was tested, and the “PBM E-score” value was 0.286.
In the case of CACGTCGA, the “PBM E-score” value is reported as -0.183.
AACTCTGG was tested, and the “PBM E-score” value was -0.202.
With ATCGGAGG the “PBM E-score” value was 0.227.
With CGGACCAC the “PBM E-score” value was 0.279.
For ATCGGCCC, the “PBM E-score” value was 0.379.
In the case of CTCGGACC, the “PBM E-score” value is reported as 0.375.
In the case of TCGGCCCA, the “PBM E-score” value is reported as 0.304.
For AAAAGCCC, the “PBM E-score” value was 0.138.
For CATCTCCC, the “PBM E-score” value was 0.104.
For ATGTTAGA, the “PBM E-score” value was -0.336.
CGGATCCA was tested, and the “PBM E-score” value was 0.318.
With GGGACATA the “PBM E-score” value was 0.0939.
For AAATTGAG, the “PBM E-score” value was -0.0939.
For AGCGCATG, the “PBM E-score” value was -0.2.
ATCTGGCG was tested, and the “PBM E-score” value was 0.0049.
For GACAGGGC, the “PBM E-score” value was -0.0413.
For AATGTCCG, the “PBM E-score” value was 0.443.
In the case of AGATTTAC, the “PBM E-score” value is reported as -0.103.
CCGGACCC was tested, and the “PBM E-score” value was 0.374.
For CCGGAGGA, the “PBM E-score” value was 0.432.
In the case of TCCGGAAA, the “PBM E-score” value is reported as 0.445.
For CTACTACC, the “PBM E-score” value was 0.068.
With AGTACTTC the “PBM E-score” value was 0.153.
CACCACCC was tested, and the “PBM E-score” value was 0.106.
With ATCCGGAC the “PBM E-score” value was 0.439.
With CCCGGCAG the “PBM E-score” value was 0.21.
For GTACGATA, the “PBM E-score” value was -0.189.
CAACACCG was tested, and the “PBM E-score” value was 0.13.
With TATCGGAA the “PBM E-score” value was 0.409.
In the case of TCGAGAAA, the “PBM E-score” value is reported as -0.271.
With AGGCCGAC the “PBM E-score” value was 0.32.
GGGTGGAC was tested, and the “PBM E-score” value was 0.132.
AAATCCGC was tested, and the “PBM E-score” value was 0.387.
In the case of CGAAAGAG, the “PBM E-score” value is reported as 0.0191.
CCGATGCA was tested, and the “PBM E-score” value was 0.242.
In the case of GACAATGA, the “PBM E-score” value is reported as -0.102.
With CCGGCCTA the “PBM E-score” value was 0.288.
For GACCAACA, the “PBM E-score” value was 0.0331.
CGGGGCCC was tested, and the “PBM E-score” value was 0.258.
For ACGAGCCG, the “PBM E-score” value was 0.0797.
For AGTCCGTC, the “PBM E-score” value was 0.325.
In the case of CCTCCGAA, the “PBM E-score” value is reported as 0.334.
With ATTCGGGC the “PBM E-score” value was 0.308.
In the case of ATCCGCAC, the “PBM E-score” value is reported as 0.21.
In the case of ATCGGAAG, the “PBM E-score” value is reported as 0.236.
CGGCTTTA was tested, and the “PBM E-score” value was 0.464.
For GTACCGTA, the “PBM E-score” value was 0.0486.
In the case of ATTTAATC, the “PBM E-score” value is reported as 0.153.
In the case of AGGATTTA, the “PBM E-score” value is reported as 0.227.
In the case of CGTCCGAC, the “PBM E-score” value is reported as 0.302.
In the case of TTGCGCAA, the “PBM E-score” value is reported as -0.00107.
For CATCGCCC, the “PBM E-score” value was 0.128.
With ATCCGGAA the “PBM E-score” value was 0.396.
In the case of ACTGCCGA, the “PBM E-score” value is reported as 0.261.
In the case of CTATCTCC, the “PBM E-score” value is reported as 0.358.
With ATGTCCGG the “PBM E-score” value was 0.468.

— the supplement of paper PMC3334620
